Experiments:
Experiment in all cases: log2 ratio of Biotin-Ahx-Ub-VS probe labelling (fragment/DMSO); higher = less target engagement (more negative = stronger competition), active = hit call of the paper (q ≤ 0.05, log2 ratio ≤ -1)
Conditions in all cases: compound concentration: 200 uM; treatment time: 3 h
[1] = biological target: USP34 (UniProt Q70CQ2)
Summary of the method: (§1)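 Average log2 ratios of fragment over vehicle were obtained by unpaired t-test from global-median-normalised Spectronaut label-free quantities. Proteins with ≥2 unique peptides were included. HEK293T lysate (495 µg per sample) was treated in triplicate with fragment at 200 µM or vehicle for 3 h, then with Biotin-Ahx-Ub-VS at 0.5 µM final for 1 h, and labelled DUBs were NeutrAvidin-enriched and run by diaPASEF LC-MS/MS.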

[2] = biological target: T1, USP36 (UniProt Q9P275)
T1 sequence (whole entry): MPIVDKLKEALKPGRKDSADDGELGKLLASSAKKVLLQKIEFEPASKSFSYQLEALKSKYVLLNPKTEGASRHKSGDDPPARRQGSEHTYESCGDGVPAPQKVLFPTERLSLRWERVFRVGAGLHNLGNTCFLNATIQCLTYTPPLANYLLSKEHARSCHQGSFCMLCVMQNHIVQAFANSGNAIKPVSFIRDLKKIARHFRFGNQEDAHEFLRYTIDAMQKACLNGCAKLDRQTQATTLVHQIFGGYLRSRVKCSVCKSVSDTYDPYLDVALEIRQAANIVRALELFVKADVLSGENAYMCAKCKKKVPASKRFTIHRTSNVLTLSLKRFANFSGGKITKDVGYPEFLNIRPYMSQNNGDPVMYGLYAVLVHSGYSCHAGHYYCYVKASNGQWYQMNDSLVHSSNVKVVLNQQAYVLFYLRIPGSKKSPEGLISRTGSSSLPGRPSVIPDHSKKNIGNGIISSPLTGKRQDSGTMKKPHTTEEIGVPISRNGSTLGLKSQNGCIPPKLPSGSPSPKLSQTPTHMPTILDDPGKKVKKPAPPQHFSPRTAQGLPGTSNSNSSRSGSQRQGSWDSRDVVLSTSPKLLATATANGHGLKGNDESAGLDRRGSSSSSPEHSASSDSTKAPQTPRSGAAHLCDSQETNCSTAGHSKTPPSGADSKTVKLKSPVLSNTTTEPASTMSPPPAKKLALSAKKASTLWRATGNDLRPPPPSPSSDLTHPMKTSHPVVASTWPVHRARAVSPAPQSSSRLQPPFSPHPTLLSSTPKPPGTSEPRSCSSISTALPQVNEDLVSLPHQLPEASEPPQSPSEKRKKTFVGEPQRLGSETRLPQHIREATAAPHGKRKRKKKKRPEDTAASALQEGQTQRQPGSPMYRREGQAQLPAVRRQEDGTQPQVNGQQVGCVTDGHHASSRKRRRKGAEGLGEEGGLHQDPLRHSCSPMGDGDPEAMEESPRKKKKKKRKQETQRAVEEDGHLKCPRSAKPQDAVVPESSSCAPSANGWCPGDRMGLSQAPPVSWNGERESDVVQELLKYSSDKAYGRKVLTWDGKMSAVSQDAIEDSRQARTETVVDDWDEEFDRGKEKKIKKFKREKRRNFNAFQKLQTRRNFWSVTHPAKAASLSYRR
Summary of the method: as §1

[3] = biological target: T2, USP38 (UniProt Q8NB14)
T2 sequence (whole entry): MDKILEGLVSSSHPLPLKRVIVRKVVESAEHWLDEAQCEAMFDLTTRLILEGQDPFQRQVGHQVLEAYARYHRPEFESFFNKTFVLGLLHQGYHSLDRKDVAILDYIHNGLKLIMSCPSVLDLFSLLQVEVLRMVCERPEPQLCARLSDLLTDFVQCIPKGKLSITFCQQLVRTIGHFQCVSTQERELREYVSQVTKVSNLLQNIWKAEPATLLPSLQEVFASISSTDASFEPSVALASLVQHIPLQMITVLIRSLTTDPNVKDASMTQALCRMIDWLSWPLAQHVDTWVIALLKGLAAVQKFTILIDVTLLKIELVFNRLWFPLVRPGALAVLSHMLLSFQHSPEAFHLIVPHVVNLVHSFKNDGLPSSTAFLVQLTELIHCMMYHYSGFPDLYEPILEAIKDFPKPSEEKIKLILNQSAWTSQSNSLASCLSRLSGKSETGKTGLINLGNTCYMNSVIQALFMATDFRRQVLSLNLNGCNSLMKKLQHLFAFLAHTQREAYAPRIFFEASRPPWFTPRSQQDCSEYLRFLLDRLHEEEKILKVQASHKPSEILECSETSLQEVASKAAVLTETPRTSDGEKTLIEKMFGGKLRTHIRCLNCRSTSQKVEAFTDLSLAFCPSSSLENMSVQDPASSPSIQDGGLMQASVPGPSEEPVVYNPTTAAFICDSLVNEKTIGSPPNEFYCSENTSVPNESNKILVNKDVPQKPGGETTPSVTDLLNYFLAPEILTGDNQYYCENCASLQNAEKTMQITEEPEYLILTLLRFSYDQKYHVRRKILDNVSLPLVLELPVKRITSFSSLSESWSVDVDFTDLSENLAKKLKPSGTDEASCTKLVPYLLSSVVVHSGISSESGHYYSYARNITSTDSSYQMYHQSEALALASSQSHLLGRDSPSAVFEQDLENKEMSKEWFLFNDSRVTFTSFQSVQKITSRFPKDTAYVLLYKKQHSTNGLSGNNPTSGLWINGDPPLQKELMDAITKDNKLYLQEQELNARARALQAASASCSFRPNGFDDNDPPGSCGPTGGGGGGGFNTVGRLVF
Summary of the method: as §1

[4] = biological target: T3, USP39 (UniProt Q53GS9)
T3 sequence (whole entry): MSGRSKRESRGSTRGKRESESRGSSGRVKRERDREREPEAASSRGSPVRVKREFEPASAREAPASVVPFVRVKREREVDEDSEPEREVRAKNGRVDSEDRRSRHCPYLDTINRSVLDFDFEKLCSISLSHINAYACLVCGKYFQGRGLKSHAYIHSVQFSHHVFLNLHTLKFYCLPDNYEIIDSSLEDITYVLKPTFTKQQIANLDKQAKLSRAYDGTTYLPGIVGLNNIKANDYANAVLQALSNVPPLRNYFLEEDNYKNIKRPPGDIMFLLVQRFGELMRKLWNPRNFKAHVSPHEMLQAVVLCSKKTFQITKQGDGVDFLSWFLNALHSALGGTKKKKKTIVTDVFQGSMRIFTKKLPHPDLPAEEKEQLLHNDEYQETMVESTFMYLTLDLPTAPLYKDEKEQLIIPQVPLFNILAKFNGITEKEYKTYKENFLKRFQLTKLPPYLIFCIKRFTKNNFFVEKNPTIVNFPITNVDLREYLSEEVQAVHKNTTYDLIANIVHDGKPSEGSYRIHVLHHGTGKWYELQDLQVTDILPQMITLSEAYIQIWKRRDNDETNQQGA
Summary of the method: as §1

[5] = biological target: T4, USP4 (UniProt Q13107)
T4 sequence (whole entry): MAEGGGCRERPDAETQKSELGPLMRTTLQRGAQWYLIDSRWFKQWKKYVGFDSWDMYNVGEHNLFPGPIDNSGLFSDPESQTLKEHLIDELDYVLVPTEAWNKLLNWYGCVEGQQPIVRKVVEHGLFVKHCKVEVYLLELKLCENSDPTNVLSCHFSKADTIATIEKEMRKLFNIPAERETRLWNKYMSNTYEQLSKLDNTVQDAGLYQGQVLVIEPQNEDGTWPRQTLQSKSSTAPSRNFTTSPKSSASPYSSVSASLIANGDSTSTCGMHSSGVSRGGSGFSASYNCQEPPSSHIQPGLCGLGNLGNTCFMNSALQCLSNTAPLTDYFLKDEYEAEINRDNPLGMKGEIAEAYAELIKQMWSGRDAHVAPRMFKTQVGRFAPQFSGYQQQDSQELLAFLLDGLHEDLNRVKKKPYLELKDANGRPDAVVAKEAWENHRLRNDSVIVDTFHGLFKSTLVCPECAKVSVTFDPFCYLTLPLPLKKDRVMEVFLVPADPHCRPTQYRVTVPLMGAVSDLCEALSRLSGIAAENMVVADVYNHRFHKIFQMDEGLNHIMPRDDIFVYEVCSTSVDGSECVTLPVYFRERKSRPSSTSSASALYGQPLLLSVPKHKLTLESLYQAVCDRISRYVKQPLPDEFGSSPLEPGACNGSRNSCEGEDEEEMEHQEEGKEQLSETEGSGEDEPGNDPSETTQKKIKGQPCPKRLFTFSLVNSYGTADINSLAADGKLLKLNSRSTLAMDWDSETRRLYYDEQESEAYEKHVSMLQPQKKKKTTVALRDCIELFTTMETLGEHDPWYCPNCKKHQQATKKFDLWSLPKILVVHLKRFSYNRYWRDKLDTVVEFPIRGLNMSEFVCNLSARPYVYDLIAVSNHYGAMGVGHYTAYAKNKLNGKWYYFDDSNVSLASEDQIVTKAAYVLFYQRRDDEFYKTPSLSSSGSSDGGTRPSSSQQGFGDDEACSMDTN
Summary of the method: as §1

Measured: log2 ratio of Biotin-Ahx-Ub-VS probe labelling

Sequence of USP34 (Q70CQ2 whole entry, the tested form may be a part): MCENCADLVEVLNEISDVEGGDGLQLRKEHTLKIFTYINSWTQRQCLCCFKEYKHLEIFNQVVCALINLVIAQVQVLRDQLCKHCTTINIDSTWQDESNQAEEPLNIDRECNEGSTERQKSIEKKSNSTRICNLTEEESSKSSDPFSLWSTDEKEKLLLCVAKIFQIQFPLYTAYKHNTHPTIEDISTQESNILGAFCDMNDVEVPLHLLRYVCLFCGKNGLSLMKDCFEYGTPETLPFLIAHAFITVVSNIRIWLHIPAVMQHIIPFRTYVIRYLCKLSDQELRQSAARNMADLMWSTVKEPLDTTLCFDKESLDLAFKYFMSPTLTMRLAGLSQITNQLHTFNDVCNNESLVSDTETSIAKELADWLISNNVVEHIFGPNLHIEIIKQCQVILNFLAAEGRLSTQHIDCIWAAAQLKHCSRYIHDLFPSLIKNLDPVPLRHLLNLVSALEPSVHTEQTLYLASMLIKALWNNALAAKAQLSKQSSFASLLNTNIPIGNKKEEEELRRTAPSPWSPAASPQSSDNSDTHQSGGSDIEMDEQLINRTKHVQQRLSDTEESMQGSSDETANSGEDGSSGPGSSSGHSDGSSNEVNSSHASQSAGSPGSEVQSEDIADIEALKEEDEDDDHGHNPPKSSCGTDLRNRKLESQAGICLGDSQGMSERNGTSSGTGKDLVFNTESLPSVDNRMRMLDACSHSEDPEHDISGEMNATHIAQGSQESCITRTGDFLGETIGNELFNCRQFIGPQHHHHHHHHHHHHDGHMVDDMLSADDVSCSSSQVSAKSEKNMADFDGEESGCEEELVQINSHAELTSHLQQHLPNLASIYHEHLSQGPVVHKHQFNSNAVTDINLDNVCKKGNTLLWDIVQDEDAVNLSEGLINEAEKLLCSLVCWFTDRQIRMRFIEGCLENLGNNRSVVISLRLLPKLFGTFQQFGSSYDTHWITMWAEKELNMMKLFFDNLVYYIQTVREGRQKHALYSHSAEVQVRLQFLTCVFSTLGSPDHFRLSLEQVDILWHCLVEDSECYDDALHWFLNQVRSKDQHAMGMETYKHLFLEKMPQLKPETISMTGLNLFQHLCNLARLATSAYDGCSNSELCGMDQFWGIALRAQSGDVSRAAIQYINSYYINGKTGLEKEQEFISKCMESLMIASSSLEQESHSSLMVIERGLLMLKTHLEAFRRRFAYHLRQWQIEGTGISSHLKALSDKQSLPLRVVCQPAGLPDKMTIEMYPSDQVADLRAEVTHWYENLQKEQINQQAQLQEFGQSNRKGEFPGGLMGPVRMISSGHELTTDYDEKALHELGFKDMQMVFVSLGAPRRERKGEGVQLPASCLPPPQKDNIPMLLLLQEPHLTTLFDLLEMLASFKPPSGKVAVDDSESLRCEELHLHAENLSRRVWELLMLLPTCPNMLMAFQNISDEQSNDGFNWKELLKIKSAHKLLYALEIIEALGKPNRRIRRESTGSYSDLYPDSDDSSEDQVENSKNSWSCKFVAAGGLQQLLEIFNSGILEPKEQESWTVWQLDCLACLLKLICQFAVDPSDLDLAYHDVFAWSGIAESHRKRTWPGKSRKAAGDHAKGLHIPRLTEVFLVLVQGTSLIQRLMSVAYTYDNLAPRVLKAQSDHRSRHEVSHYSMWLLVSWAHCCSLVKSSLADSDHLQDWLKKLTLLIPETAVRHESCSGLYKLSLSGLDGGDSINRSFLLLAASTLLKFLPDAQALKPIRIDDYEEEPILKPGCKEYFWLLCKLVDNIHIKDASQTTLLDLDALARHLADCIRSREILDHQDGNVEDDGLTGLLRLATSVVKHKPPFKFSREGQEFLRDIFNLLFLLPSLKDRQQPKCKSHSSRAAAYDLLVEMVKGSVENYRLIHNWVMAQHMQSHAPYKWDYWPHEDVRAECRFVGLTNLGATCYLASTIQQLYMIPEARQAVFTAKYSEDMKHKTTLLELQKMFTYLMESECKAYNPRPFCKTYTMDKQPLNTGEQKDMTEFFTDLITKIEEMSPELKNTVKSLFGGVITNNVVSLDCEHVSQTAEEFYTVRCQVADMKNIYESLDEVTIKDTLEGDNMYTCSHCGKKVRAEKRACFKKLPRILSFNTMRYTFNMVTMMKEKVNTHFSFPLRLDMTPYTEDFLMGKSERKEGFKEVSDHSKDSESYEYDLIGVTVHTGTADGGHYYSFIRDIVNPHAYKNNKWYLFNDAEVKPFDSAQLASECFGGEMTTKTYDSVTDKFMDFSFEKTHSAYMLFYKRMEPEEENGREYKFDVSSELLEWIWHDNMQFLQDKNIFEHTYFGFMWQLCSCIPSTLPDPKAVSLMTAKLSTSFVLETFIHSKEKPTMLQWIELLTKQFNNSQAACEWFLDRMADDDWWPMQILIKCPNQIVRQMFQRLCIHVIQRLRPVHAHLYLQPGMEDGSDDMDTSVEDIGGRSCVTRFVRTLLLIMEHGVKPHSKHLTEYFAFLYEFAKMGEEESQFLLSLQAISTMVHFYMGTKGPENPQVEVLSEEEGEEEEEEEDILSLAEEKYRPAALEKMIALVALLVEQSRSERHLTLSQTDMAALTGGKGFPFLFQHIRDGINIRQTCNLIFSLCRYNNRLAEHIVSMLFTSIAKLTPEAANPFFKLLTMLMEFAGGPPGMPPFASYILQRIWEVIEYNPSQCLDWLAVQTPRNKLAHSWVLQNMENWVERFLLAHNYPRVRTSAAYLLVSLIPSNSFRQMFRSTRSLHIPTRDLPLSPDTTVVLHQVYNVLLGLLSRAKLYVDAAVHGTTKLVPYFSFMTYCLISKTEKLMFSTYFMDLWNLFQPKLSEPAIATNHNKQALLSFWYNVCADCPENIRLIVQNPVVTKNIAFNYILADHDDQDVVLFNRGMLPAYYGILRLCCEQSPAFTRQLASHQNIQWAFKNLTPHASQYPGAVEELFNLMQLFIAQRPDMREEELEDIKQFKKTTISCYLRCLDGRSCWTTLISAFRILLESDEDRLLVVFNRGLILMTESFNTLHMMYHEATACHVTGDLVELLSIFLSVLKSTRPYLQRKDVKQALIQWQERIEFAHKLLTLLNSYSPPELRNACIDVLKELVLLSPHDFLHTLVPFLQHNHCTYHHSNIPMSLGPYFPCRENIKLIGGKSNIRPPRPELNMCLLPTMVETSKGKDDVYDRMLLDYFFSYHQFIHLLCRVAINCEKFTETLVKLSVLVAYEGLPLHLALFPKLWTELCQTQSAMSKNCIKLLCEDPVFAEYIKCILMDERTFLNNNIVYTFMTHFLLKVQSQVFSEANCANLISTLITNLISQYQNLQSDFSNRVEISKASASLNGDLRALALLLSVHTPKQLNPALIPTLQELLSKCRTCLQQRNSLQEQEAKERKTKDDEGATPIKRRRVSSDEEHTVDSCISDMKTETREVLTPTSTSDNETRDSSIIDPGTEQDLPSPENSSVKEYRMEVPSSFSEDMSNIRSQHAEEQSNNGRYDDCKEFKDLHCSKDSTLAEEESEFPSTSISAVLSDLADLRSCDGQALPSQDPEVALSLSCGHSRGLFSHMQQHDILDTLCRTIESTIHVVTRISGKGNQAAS

O=C(CCl)NCC1(c2ccccc2)CC1
inactive: [1] -0.227 | [2] -0.0695 | [3] 0.127 | [4] -0.168 | [5] -0.0752
